About 83,000 compounds went through this panel and 20% of them were active in at least one assay; those are over-represented in the sample as a whole.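 Interpretation: 100, growth as untreated; towards 0, rising growth inhibition; 0, no net growth; 0 to -100, cell death. Compounds scoring below 10 were considered active.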 The source made the active and inactive calls.

The test system of the assay is HL-60(TB) leukemia. In words: NCI-60 one-dose screen, 48 h (100 = growth as untreated, 0 = no growth, -100 = all killed). The conditions noted are these: 10 µM unless noted. The procedure:
Growth inhibition of the HL-60(TB) human tumor cell line is measured as a screen for anti-cancer activity. Cells are grown in 96 well plates and exposed to the test compound for 48 hours. Compounds are tested at a single concentration, which is 10^-5 M for most compounds. The reported endpoint is percent growth (GI% or GIPRCNT), where numbers from 0 - 100% represent growth inhibition, and numbers from -100% - 0 represent cell death. For example, a value of 40 represents 60% growth inhibition. A value of 0 means no net growth occurred over the course of the experiment. A value of -40 indicates 40% of cells at the beginning of the experiment died by the end of the experiment. A value of -100 means all cells are dead at the end of the experiment.
NCI-60 Human Tumor Cell Lines Screen was performed using the standard one-dose NCI protocol, which is described in more detail at https://dtp.cancer.gov/discovery_development/nci-60/default.htm.
Compounds with GIPRCNT values below 10 were considered active. Activity score was based on GIPRCNT using the following formula: […]
Score is 0 for GIPRCNT values of 100 or above, 50 for GIPRCNT values of 0, and 100 for GIPRCNT values of -100.
Turning to `CC(=O)c1nnn(-c2c(C(=O)n3nc(C)cc3C)sc(=S)n2-c2ccccc2)c1C`, the growth was 110% (inactive).

`O=[N+]([O-])c1ccc(O)c2ncccc12`: the growth was -5.62% (active).

Consider `COc1ccc(Cn2cc(C#N)c(N)c2C(C)=O)cc1`, for which the growth was 103% (inactive). For the molecule `COc1cc2cc(Oc3ccc(NC(=O)c4cccc(C(F)(F)F)c4)cc3)c(C)nc2cc1OCCN(C)C`, the growth was 97.2% (inactive). Under `Cn1cc(-c2cc3ncnc(Nc4ccc(CC(=O)Nc5nc(C(C)(C)C)cs5)cc4)c3s2)cn1` stands 29.2% (inactive); under `Cn1ccnc1C(=O)/C=C/c1ccc(NC(=O)c2ccc(F)cc2)cc1`, 11.8% (inactive); under `CC(C)=CCc1c2c(c(O)c3c1O[C@]14C(=C[C@@H]5C[C@H]1C(C)(C)O[C@@]4(C/C=C(/C)C(=O)O)C5=O)C3=O)C=CC(C)(C)O2`, -33.7% (active).

For `Cc1c(C(=O)/C=C/c2ccc(Cl)cc2)nnn1-c1ccc2oc(=O)ccc2c1`, the growth is 92.9% (inactive). As for `Cc1nc(-c2cc3ccccc3c(N3CCN(C)CC3)n2)cs1`, the growth was 97.2% (inactive). As to `COc1cc(-c2noc(C[C@@H](NC(=O)OCc3ccccc3)C(C)C)n2)cc(OC)c1OC`, the growth was 100% (inactive). `C#CCn1cccc1CNc1ccc(OC)cc1`: the growth is -63.1% (active).

Turning to `CCN1CCN(S(=O)(=O)c2oc(-c3ccc(Cl)cc3)nc2C#N)CC1`, the growth was 7.25% (active). In the case of `COc1cc2cc(Oc3ccc(NC(=O)c4cccc(C(F)(F)F)c4)cc3)c(C)nc2cc1OCCN1CCCCC1`, the growth is -51.6% (active). On to `COc1ccccc1/C=C/C=N/NC1=NC2C(S1)N(C)C(=O)N2c1ccccc1` (stereo not given), for which the growth is -25.7% (active). Under `N#Cc1c(NC(=O)c2ccccc2C(F)(F)F)sc2c1CCC(=O)C2` stands 3.87% (active). Turning to `CN1CCN(c2ccc(Nc3nc(NCCCNS(=O)(=O)c4cccc(F)c4)c4sccc4n3)cc2)CC1`, the growth was -48.7% (active). Under `N#C/C(=C\c1ccc(Cl)cc1Cl)C(N)=O` stands 90.9% (inactive); under `COc1ccc(OC)c(CCn2cncc2-c2c[nH]c3ccc(Cl)cc23)c1`, 7.06% (active).

Turning to `CCCn1cnc2c(c1=N)C(c1ccc(F)cc1)c1sc3c(CC)cccc3c1O2` (stereo not given), the growth was -36.4% (active). Under `Nc1nc(N)c2c(n1)NC(c1ccc(Cl)cc1)CC(c1ccc(Nc3nc(NCCO)nc(N4CCOCC4)n3)cc1)=N2` (stereo not given) stands 27% (inactive). In the case of `N#Cc1cn(Cc2ccc(Cl)cc2Cl)c(C(=O)c2ccc(Br)cc2)c1N`, the growth is 96.6% (inactive). For `COc1cc(C2N=C(NNc3ccccc3)NC(C)=C2C(C)=O)ccc1O` (stereo not given), the growth is 92.3% (inactive). Consider `CCN1CCN(Cc2ccc(C(=O)Nc3ccc(C)c(Oc4ccc(-c5[nH]nc6ncnc(N)c56)cc4)c3)cc2C(F)(F)F)CC1`, for which the growth is 139% (inactive). Under `CC1CCc2c(sc3nc(SCC(=O)N/N=C/c4ccc(Cl)cc4)n(-c4ccccc4)c(=O)c23)C1` (stereo not given) stands 107% (inactive). For the molecule `CCOC(=O)c1c(Nc2ccccc2)nn2c(-c3ccc(OC)c(OC)c3)ccnc12`, the growth was 43.3% (inactive).

For `O=C(Nc1cc(F)cc2cccnc12)c1cnc(N2CCOCC2)cn1`, the growth was 36.9% (inactive). Consider `CCc1cc(OC(=O)N2CCN(CCC(C)(COC(C)(C)C)COC(C)(C)C)CC2)ccc1Nc1cc(-c2ccc(-n3cccn3)cc2)[nH]n1`, for which the growth is 66.5% (inactive). `O=C(Cn1c(-c2ccccc2)nc2cc(Cl)c(Cl)cc21)N=Nc1c(O)[nH]c2ccc(Cl)cc12`: the growth is 92.1% (inactive). Under `Oc1ccc(CSc2nnc(-c3ccc(Cl)cc3)n2-c2ccccc2)c2cccnc12` stands 23.6% (inactive). Regarding `COC(=O)Nc1ccc(-c2nc(-c3cccc(O)c3)c(-c3ccnc(Br)c3)[nH]2)cc1`, the growth is 28.1% (inactive). As to `N=C1CC(=O)NN1C(=O)CSc1nc2sc3c(c2c(=O)n1-c1ccc(Cl)cc1)CCCC3`, the growth was 108% (inactive). For the molecule `O=S(=O)(NCCCNc1nccc(-c2[nH]c(-c3ccccc3)nc2-c2ccc(F)c(O)c2)n1)c1cccc2ccccc12`, the growth is 59.4% (inactive).

Regarding `CO/N=C1\CCc2c(sc(NC(=O)c3cccc(C(F)(F)F)c3)c2C(N)=O)C1`, the growth was 70.3% (inactive). Under `NS(=O)(=O)c1nnc(/N=C/c2c(O)[nH]c3ccccc23)s1` stands 123% (inactive); under `CCN1C(=O)N(CC)C2SC(N/N=C/c3cccs3)=NC21` (stereo not given), 1.27% (active); under `COc1ccc(-c2c3c(cn2Cc2cccc(OC)c2)-c2oncc2CCC3)cc1`, 100% (inactive). For `COc1ccc(-c2nc(C(Cl)Cl)nc3cc(-c4ccccc4)nn23)cc1`, the growth was -7.77% (active). Consider `Cc1nn(-c2ccccc2)c2ncnc(N/N=C/c3ccccc3)c12`, for which the growth is 91.5% (inactive). For `O=C(N/N=C\c1ccc(F)cc1)c1ccc2nc(-c3ccc(Br)cc3)[nH]c2c1`, the growth is 78.8% (inactive). `COc1cccc(OC)c1-c1nnn(C)c1C(=S)N1CCN(c2ccc([N+](=O)[O-])cc2Cl)CC1`: the growth was 44.3% (inactive).

The values above are taken from PubChem BioAssay (NCI).
